Source: PubChem BioAssay
CYP2C9 act: increases human cytochrome P450 2C9 activity; 1.4% of 96,000 active; P11712; recombinant CYP2C9, luciferin-H conversion, luminescence; hits give high values; factor 1 = untreated enzyme, 0 = blocked; AID 1024; activation factor at 5 µM;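 active means activation factor of 2 or more for CYP2C9 at a 5 µM dose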;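 further: 0 = sulfaphenazole-blocked wells and 1 = vehicle-only wells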
Target sequence (P11712 whole entry, looked up): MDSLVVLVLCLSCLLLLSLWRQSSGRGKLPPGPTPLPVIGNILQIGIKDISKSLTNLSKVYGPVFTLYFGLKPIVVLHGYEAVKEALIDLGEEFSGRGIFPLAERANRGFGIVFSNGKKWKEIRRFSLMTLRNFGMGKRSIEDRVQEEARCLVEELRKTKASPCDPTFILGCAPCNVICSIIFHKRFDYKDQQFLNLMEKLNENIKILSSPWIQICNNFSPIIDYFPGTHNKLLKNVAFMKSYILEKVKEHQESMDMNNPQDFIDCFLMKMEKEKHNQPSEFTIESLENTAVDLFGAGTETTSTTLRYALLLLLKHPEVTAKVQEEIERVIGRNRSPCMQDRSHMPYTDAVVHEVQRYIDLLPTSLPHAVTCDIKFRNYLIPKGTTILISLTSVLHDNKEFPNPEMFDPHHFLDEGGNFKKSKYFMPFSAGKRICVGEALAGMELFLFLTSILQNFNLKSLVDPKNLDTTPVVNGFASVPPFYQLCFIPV
CYP2C9 inhib: inhibitors of human CYP2C9; 20% of 96,000 active; CYP2C9 Supersomes, luciferin-H conversion, luminescence; inhibition, % at 5 µM; P11712;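 active means blocking of liver enzyme CYP2C9 beyond about 50% at 5 µM, limit read from the data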
CYP2C19 act: activators of human cytochrome P450 2C19 | P33261 | recombinant CYP2C19, luciferin-H EGE luminescence; hits give high values; 0 = fully inhibited enzyme, 1 = untreated enzyme | activation factor at 5 µM | 96,000 tested, under 10 active | AID 1025;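 active means activation factor of at least 2 at 5 µM in the primary screen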;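 further: 0 = wells with 2.5 mM tranylcypromine and 1 = vehicle-only wells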
Measles CPE: protection of cells from measles virus; protection (pct of control), % at 4 µM; Measles virus-infected cells, CPE protection, absorbance; 1.5% of 140,000 active; AID 841; in the data active means protection mostly above about 24%, no sharp cut-off; inactive means mostly below about 26%
CYP2C19 inh: inhibitors of human CYP2C19; P33261; CYP2C19 Supersomes, luciferin-H EGE luminescence, 30 min; inhibition, % at 5 µM; 21% of 96,000 active;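 active means CYP2C19 inhibition above a set limit at 5 µM in the primary screen, cut at about 50% in these data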;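 further: plate controls were negative control wells for no effect and 2.5 mM tranylcypromine positive control for full effect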
* marks the source's active call; other numbers are inactive results; / = no result given. Hits are enriched below; roughly 22% of the tested compounds scored in any of these assays.

SMILES	CYP2C9 act	CYP2C9 inhib	CYP2C19 act	Measles CPE	CYP2C19 inh
CC(=O)C1=C(C)NC(SCC(N)=O)=C(C#N)C1c1sccc1C (configuration not stated)	0.8	19.0	0.8	2.4	16.9
O=C1CC(N2CCC(c3nc4ccccc4o3)CC2)C(=O)N1c1cc(Cl)cc(Cl)c1 (configuration not stated)	0.2	77.7*	0.7	3.2	33.2
Cc1ccc(NS(=O)(=O)c2ccc(Cl)c(C(=O)Nc3ccccc3-c3nc4ccccc4[nH]3)c2)cc1C	/	/	/	2.4	/
COc1cc2ccccc2cc1C(=O)O	0.2	82.0*	0.8	1.9	21.1
CSc1nccc(Oc2cccc(C#N)c2)n1	/	/	/	5.8	/
O=C(Nc1ccccc1)OCCNC(=O)c1cccc(Cl)c1	0.1	87.1*	0.1	28.6*	92.9*
O=[N+]([O-])c1ccc(Sc2cccc3cccnc23)cc1	0.6	42.4	0.2	15.6	83.6*
CCOC(=O)C1=C(CC)OC(N)=C(C#N)C1c1ccsc1 (configuration not stated)	/	/	/	9.7	/
CCOC(=O)c1cnn(CC2CCCCC2)c1N	0.1	92.4*	0.4	10.8	60.5*
COc1ccc(-c2nc3ccccc3n2Cc2ccc(C)cc2)cc1	0.8	23.1	1	15.7	-2.2
Cc1ccc(C(=O)N2CCSCC2)cc1	0.7	27.2	0.7	15.7	25.7
Cc1nn(Cc2ccc(Cl)cc2)c2sc(C(=O)OCC(N)=O)cc12	0.2	75.7*	0.9	24.4	12.7
N#Cc1ccc(-c2cccnc2)nc1SCc1ccc(Cl)cc1Cl	0.4	56.1*	0.8	5.5	18.1
CC(C)CNC(=O)C1CCN(c2ccc(S(=O)(=O)N3CCOCC3)cc2)CC1	0.7	27.8	1.1	19.4	-14.3
CCOc1ccc(-n2nc3c(=O)n(CCN4CCCCC4)nc(C)c3c2C)cc1	/	/	/	2.7	/
CCc1nnc(NC(=O)CSc2nnc(COc3ccc(C)cc3)n2-c2ccccc2)s1	0.9	8.7	1.2	12.1	-15.6
COC(=O)Cn1c(=NC(=O)c2ccc(OC)c(OC)c2)sc2cc(OC)ccc21	/	/	/	9.4	/
COc1ccc(OC)c(S(=O)(=O)N2CCC(C(=O)N3CCN(Cc4ccccc4)CC3)CC2)c1	0.5	54.9*	0.6	6.9	41.7
Cc1ccccc1NS(=O)(=O)c1ccc(NC(=O)c2ccco2)cc1	0.6	35.8	0.8	20.6	21.1
Cc1cccc(N2CCN(c3nnnn3-c3ccccc3)CC2C)c1 (configuration not stated)	0.1	88.4*	0	6.0	100.0*
CCOC(=O)C1=C(C)NC(=O)C(C#N)C1c1ccncc1 (configuration not stated)	0.5	50.4*	1	16.5	4.6
O=C(NC(=S)N1CCN(c2c(Cl)cccc2[N+](=O)[O-])CC1)c1cccs1	0.2	78.3*	0.6	15.4	44.7
COc1ccccc1NS(=O)(=O)c1ccc2oc(SC3CCOC3=O)nc2c1 (configuration not stated)	0.6	40.4	0.5	2.9	52.6*
O=c1[nH]c2cc3c(cc2cc1CN(CCO)S(=O)(=O)c1ccccc1Cl)OCCO3	0.2	77.0*	0.7	11.9	29.9
COc1ccc(Cl)cc1NC(=O)C(C)NC(c1ccccc1)c1ccccc1 (configuration not stated)	/	/	/	4.6	/
SMILES	CYP2C9 act	CYP2C9 inhib	CYP2C19 act	Measles CPE	CYP2C19 inh
CC1(C)Cc2ccccc2-c2nnc(-c3ccccn3)n21	0.9	14.1	1.1	7.0	-13.1
CCCCCCCCC(=O)Nc1cc(C)ccc1OC	/	/	/	6.8	/
O=C(CSc1nccn1-c1cccc(Cl)c1)Nc1ccc2c(c1)OCCO2	0.3	66.0*	0.3	10.9	66.2*
O=C(NCc1ccc2c(c1)OCO2)c1cccc(Cl)c1	0.6	35.1	0	13.5	98.5*
CCc1nc(SCc2nc3ccccc3[nH]2)c2oc3ccccc3c2n1	0	98.4*	0	8.3	99.9*
Cc1ccc(S(=O)(=O)N(CCO)Cc2cc3ccc(C)c(C)c3[nH]c2=O)cc1	0.7	29.4	0.9	3.3	6.0
CN(c1ccccc1)S(=O)(=O)c1cccc(NC(=O)CSc2nncs2)c1	/	/	/	15.4	/
Cc1ccccc1N1CCN(C2=NC(=O)/C(=C/c3cn[nH]c3-c3ccccc3)S2)CC1	/	/	/	0.1	/
CC1CCCC(NC(=O)COC(=O)c2ccc3ccccc3n2)C1C (configuration not stated)	0.6	40.1	0.4	14.4	61.5*
O=C(O)c1ccc(/C=N/N2CCN(Cc3ccccc3)CC2)cc1	/	/	/	21.2	/
O=C(CC(c1ccccc1)c1ccccc1O)N1CCCC1 (configuration not stated)	1	3.2	0.6	8.8	35.3
CCOC(=O)c1sc(-c2ccccc2)cc1NC(=O)c1ccc(S(=O)(=O)N(CCOC)CCOC)cc1	/	/	/	3.9	/
CCOc1ccccc1OCc1nn2c(COc3ccccc3)nnc2s1	1.2	-19.7	0.7	20.8	31.3
Cc1ccnn1CC(=O)N/N=C/c1ccc2c(c1)OCO2	/	/	/	4.7	/
N#CC1=C(N)Oc2cc(O)ccc2C1c1ccncc1 (configuration not stated)	0.1	92.5*	0.2	7.6	84.3*
O=C(CC(Sc1ccccc1)c1cccs1)c1ccco1 (configuration not stated)	0.1	94.9*	0	6.1	99.7*
CCCn1[nH]cc(SC)c(=O)c1=O	1	-2.7	1	4.2	0.4
O=C(OCc1cc(=O)n2c(n1)sc1ccccc12)c1ccc2c(=O)n3c(nc2c1)CCC3	0.2	75.9*	0.7	/	29.3
N#Cc1cccc(-n2c(-c3ccccc3)nnc2-c2ccccc2)c1C#N	0.1	89.4*	0.1	1.3	89.0*
CCn1c(Cc2ccc(OC)cc2)nnc1SCC(=O)Nc1nc2ccccc2s1	0.8	20.5	0.8	4.8	18.1
Cc1ccc(Cl)cc1N1CCN(C(=O)C2CCN(c3nnc(-n4cccc4)s3)CC2)CC1	0.1	85.1*	0.6	13.3	38.2
COc1ccc(N2CCN(C(=O)CCc3ccc(S(=O)(=O)NC(C)C)cc3)CC2)cc1	/	/	/	3.6	/
Cc1cc(=O)oc2cc(OC(C)C(=O)N3CCCc4ccccc43)ccc12 (configuration not stated)	0.2	84.1*	0.6	9.0	38.4
CCC1(C(=O)OC)NC(c2ccco2)C2C(=O)N(c3ccccc3)C(=O)C21 (configuration not stated)	1	1.2	0.8	78.4*	23.0
CCn1c(Sc2nc(C)nc3scc(-c4cccs4)c23)n[nH]c1=O	0.4	58.3*	0.4	21.3	57.0*
SMILES	CYP2C9 act	CYP2C9 inhib	CYP2C19 act	Measles CPE	CYP2C19 inh
Cc1cccc(-c2noc(CN(C(C)C)S(=O)(=O)c3ccc(F)cc3)n2)c1	1.1	-13.5	0.7	4.7	26.7
O=C(O)C1CCCN1S(=O)(=O)c1ccc2[nH]c(=O)c(=O)[nH]c2c1 (configuration not stated)	1.1	-10.7	1.1	24.9	-8.8
COc1cc(C)c(S(=O)(=O)Nc2ccccc2F)cc1C	0.5	51.6*	0.1	10.8	88.2*
O=C(COC(=O)c1ccccc1NC(=O)C1CC1)c1ccc2c(c1)OCCO2	/	/	/	10.1	/
CC(=O)Nc1ccc(S(=O)(=O)NC2=C(N3CCN(c4ccc(F)cc4)CC3)C(=O)c3ccccc3C2=O)cc1	0.4	60.8*	0.7	4.3	25.8
Cc1cc(NC(=S)NC(=O)c2ccccc2)ccc1-c1cc2ccccc2oc1=O	/	/	/	5.8	/
